# Menin-MLL TR inh = qHTS Assay for Inhibitors Targeting the Menin-MLL Interaction in MLL Related Leukemias: Competition With Texas Red Labeled MLL-derived Mutant Peptide; O00255; Menin + Texas Red MLL mutant peptide, fluorescence polarization; Potency, µM (titrated, usually from 61.6 µM), for the others: at the top dose FP activity change, negative = inhibition, actives largely listed as inhibitors; hit rate 0.23% among 270,000; active means well fitted inhibition curve with a large enough effect in the polarisation, with a control signal flat, not every such curve was filed as active; inconclusive means small, poorly fitted or top-dose-only effect, or effect the other way, or a change in a side signal; inactive means no such curve, though single readings can be large or run the other way; the % refers to the polarisation; further: potency means the concentration at half of the fitted maximal effect; % of control where 0% means no effect
# Target sequence (O00255 whole entry, looked up): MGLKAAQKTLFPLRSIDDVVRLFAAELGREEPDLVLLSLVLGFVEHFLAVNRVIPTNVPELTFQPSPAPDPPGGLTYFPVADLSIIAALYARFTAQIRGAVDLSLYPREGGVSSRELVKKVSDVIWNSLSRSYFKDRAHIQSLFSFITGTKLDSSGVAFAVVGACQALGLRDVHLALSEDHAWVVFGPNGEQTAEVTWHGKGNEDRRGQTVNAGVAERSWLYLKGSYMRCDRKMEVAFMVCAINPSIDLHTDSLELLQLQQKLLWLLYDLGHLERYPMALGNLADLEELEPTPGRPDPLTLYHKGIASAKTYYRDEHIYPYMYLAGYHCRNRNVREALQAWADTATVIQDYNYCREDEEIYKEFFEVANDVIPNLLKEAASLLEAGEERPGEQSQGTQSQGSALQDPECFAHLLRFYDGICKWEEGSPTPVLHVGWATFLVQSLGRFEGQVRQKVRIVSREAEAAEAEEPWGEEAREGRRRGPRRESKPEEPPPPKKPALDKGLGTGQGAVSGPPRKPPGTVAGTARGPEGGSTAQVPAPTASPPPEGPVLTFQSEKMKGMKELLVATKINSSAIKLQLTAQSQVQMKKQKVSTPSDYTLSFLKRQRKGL
# MLL CXXC-DNA inh = qHTS Fluorescence Polarization Assay for Inhibitors of MLL CXXC domain - DNA interaction | Histone-lysine N-methyltransferase 2A (Homo sapiens), Q03164 | MLL-CXXC / FITC-HOXA9 DNA fluorescence polarization | Potency, µM (highest dose often 115 µM), for the others: top-dose activity change, negative = inhibition, most hits filed as inhibitors | hit rate 0.037% among 290,000; active means well fitted inhibition curve with a large enough effect in the polarisation, with a control signal flat, not every such curve was filed as active; inconclusive means small, poorly fitted or top-dose-only effect, or effect the other way, or a change in a side signal; inactive means no such curve, though single readings can be large or run the other way; the % refers to the polarisation; further: potency means the concentration at half of the fitted maximal effect
#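 Steps: dispense CXXC domain solution (7 uM) → pin compounds or unlabeled HOX-A9 DNA control → 5 min ambient → add FLSN-HOX-A9 solution (50 nM) → spin → 30 min ambient → fluorescence polarization. Tris pH 7.5/NaCl/DTT/BSA buffer.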
# Menin-MLL FL inh = qHTS Assay for Inhibitors Targeting the Menin-MLL Interaction in MLL Related Leukemias: Competition With Fluorescein Labeled MLL-derived Peptide; Fluorescence polarization, fluorescein-MLL peptide displacement from menin; FP activity change, % at 61.4 µM; 290,000 tested, under 10 active; AID 1766, 2009; active means well fitted curve in the direction sought with a large enough effect in the polarisation, not every such curve was filed as active; inconclusive means small, poorly fitted or top-dose-only effect, or effect the other way, or a change in a side signal; inactive means no such curve, though single readings can be large or run the other way; the % refers to the polarisation; further: % of control where 0% means no effect
# MLL CXXC FP-Fl = qHTS Fluorescence Polarization (FP) Assay for Inhibitors of MLL CXXC domain - DNA interaction: Fluorescein FP; shares compounds with MLL CXXC-DNA inh; MLL CXXC-DNA binding, fluorescein FP; Potency, µM (titrated, usually from 345 µM), for the others: at the top dose activity change, negative = inhibition, most hits filed as inhibitors; hit rate 70% among 200; further: potency means the concentration at half of the fitted maximal effect; nearly all actives have a fitted effect of over 80% in size
# MLL CXXC FP-TR = qHTS Fluorescence Polarization (FP) Assay for Inhibitors of MLL CXXC domain - DNA interaction: Texas Red FP. shares compounds with MLL CXXC-DNA inh. MLL CXXC-DNA binding, Texas Red fluorescence polarization. Potency, µM (doses to about 345 µM), without a hit: top-dose activity change, negative = inhibition, most hits filed as inhibitors. hit rate 40% among 200; further: potency means the concentration at half of the fitted maximal effect; on the % scale 0 is the no-effect control and ±100 the full control effect; nearly all actives have a fitted effect of over 75% in size
# MLL CXXC TRF = qHTS Fluorescence Polarization (FP) Assay for Inhibitors of MLL CXXC domain - DNA interaction: HTRF Assay | shares compounds with MLL CXXC-DNA inh | MLL CXXC-DNA binding, HTRF, biochemical | Potency, µM (highest dose often 172 µM), inactives show at the top dose activity change, negative = inhibition, most hits filed as inhibitors | hit rate 30% among 210; further: on the % scale 0 is the no-effect control and ±100 the full control effect; nearly all actives have a fitted effect of over 80% in size
# * hit, by the source's call; i = inactive; u = inconclusive; x = no result given; [ ] = another dose, or the depositor's remark. Many of the other results were omitted from the sample, so hits are more common in it than they were. Unless noted, the call rests on the fitted dose curve; in most records, active means well fitted inhibition curve with a large enough effect; inconclusive means small, poorly fitted or top-dose-only effect; inactive means no such curve, though single readings can be large or run the other way.
SMILES,Menin-MLL TR inh,MLL CXXC-DNA inh,Menin-MLL FL inh,MLL CXXC FP-Fl,MLL CXXC FP-TR,MLL CXXC TRF
Cc1ccc(-c2nc3n(n2)Cc2ccccc2-3)cc1,14%,-19%,0,x,x,x
O=C1/C(=C/c2cccs2)Cc2ccccc21,26%,7%,9,x,x,x
O=C(Nc1ccc(F)cc1)N1CCOCC1,0%,4%,-3,x,x,x
Cc1ccc(N2NC(=O)/C(=C/c3ccc(-c4ccc(Cl)c(C(=O)O)c4)o3)C2=O)cc1,21%,u,14,x,x,x
O=[N+]([O-])c1cccc(-c2cn3nc(-c4ccccc4)c(-c4ccccc4)nc3n2)c1,x,40µM*,u,179µM*,49%,9%
Nc1c(C(=O)c2ccccc2)sc2snc(SCC(=O)c3ccccc3)c12,u,u,u,i,-5%,11%
COc1ccc(NS(=O)(=O)c2ccc(Cl)s2)cn1,x,u,u,126µM*,2%,0%
OCc1cccc(Cl)c1Cl,7%,x,-5,x,x,x
COC(=O)C(CCSC)NS(=O)(=O)c1ccccc1Br (stereo unspecified),6%,x,0,x,x,x
CC(C)(CS)C(=O)N1CCC[C@H]1C(=O)O,3%[24.8 µM],x,-1[24.8 µM],x,x,x
CCOC(=O)/C(=C/C=C1\Sc2cc(OCC)c(OCC)cc2N1CC)C(C)=O,-23%,u,u,0.56µM*,u,61%
CC(C)(C)OC(=O)NS(=O)(=O)NCc1ccco1,-6%,x,-2,x,x,x
O=C(O)c1ccccc1-c1c2cc(Br)c(=O)c(Br)c-2oc2c(Br)c(O)c(Br)cc12,u,u,u,0.63µM*,5µM*,-62%
Cn1ncc(N=Cc2c(O)ccc3ccccc23)c1C(=O)Nc1cccc(Cl)c1,u,45µM*,u,x,x,118%
COc1ccc(/C=C2/C(=O)ON=C2C)cc1Br,-2%,-2%,0,x,x,x
Oc1nc(Nc2ccc(F)cc2)sc1/C=C1\C=Nc2ccccc21,x,24%,25,x,x,x
N#CC1=C(N)C2=C(N3CCCCC3)CCCC2C1(C#N)C#N (stereo unspecified),0%,-1%,u,x,x,x
O=C(O)CN1C(=O)/C(=C\c2ccccc2OCc2ccc(Cl)cc2Cl)SC1=S,-2%,u,11,x,x,x
Cc1cc(C)c(N(Cc2ccccc2)S(=O)(=O)c2ccc(OCCNC(=O)c3cc4ccccc4o3)cc2)c(C(=O)NO)c1,25%,x,3,x,x,x
CC[C@H](C)[C@H](NC(=O)[C@H](C)NC(=O)CNC(=O)[C@H](CCCN=C(N)N)NC(=O)[C@H](C)NC(=O)[C@H](CC(C)C)NC(=O)[C@H](CCC(=O)O)NC(=O)[C@H](CC(C)C)NC(=O)[C@H](C)NC(=O)[C@@H](N)CCC(=O)O)C(=O)N[C@@H](Cc1ccccc1)C(=O)N[C@@H](CCC(N)=O)C(=O)N[C@@H](C)C(=O)O,-19%,x,0,x,x,x
Fc1ccccc1COc1ccc(Br)cc1CNCc1cccnc1,u,u,-5,u,u,-10%
COc1cccc2nc(-c3cccs3)nc(NN3C(=O)C=C(C)C3=O)c12,28%,x,2,x,x,x
